# ± gives the standard deviation.
# T1: HaloTag-ATRX ADD domain (163-292)
# T1 chain: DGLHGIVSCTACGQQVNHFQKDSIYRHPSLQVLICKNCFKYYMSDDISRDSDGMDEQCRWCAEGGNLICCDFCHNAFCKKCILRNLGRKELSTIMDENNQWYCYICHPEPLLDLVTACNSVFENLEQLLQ
# How the values were obtained:
# Assay in all cases: peptide microarray binding signal (635 nm), min-max normalized on array (fraction of array maximum); higher = stronger binding
# [1] = molecular target: T1, HaloTag-ATRX ADD domain (163-292)
# Procedure, shortened: (§1)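 Within each library, mean intensities of triplicate spots were min-max scaled to give the binding signal. The spots were histone 13-mer peptide–cellulose conjugates on nitrocellulose with a Cy3 tracer, blocked overnight at 4°C. They were then probed for 1 h at 4°C using biotin-labelled HaloTag reader fusions (10 nM to 1 μM) with streptavidin-Alexa Fluor 647 or rabbit histone antibodies (1:10,000 to 1:2,000) with anti-rabbit Alexa 647, and scanned at 635 nm for signal and 532 nm for misprints on an Axon GenePix 4000B.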
# [2] = molecular target: HaloTag-ING2 PHD (mouse Ing2 200-280)
# Procedure, shortened: as §1
# [3] = molecular target: anti-H3K4me3 antibody ab8580
# Procedure, shortened: as §1
# [4] = molecular target: anti-H3K9me3 antibody ab8898
# Procedure, shortened: as §1
# [5] = peptide region: H4 8-19, binder concentration: 1:2,000 dilution
# [6] = peptide region: H4 8-19, binder concentration: 1:10,000 dilution
# [7] = peptide region: H4 1-13, peptide modifications: H4K8ac, binder concentration: 1:2,000 dilution
# [8] = peptide region: H4 1-13, peptide modifications: H4K8ac, binder concentration: 1:10,000 dilution
# [9] = peptide region: H4 1-13, peptide modifications: H4K8ac H4K12ac, binder concentration: 1:2,000 dilution
# [10] = peptide region: H4 1-13, peptide modifications: H4K8ac H4K12ac, binder concentration: 1:10,000 dilution
# [11] = peptide region: H4 1-13, peptide modifications: H4R3me2s, binder concentration: 1:2,000 dilution
# [12] = peptide region: H4 1-13, peptide modifications: H4R3me2s, binder concentration: 1:10,000 dilution
# [13] = peptide region: H4 1-13, peptide modifications: H4S1ph H4K8ac, binder concentration: 1:2,000 dilution
# [14] = peptide region: H4 1-13, peptide modifications: H4S1ph H4K8ac, binder concentration: 1:10,000 dilution
# [15] = peptide region: H4 1-13, peptide modifications: H4R3me2a, binder concentration: 1:2,000 dilution
# [16] = peptide region: H4 1-13, peptide modifications: H4R3me2a, binder concentration: 1:10,000 dilution
# [17] = peptide region: H4 1-13, peptide modifications: H4K5ac H4K12ac, binder concentration: 1:2,000 dilution
# [18] = peptide region: H4 1-13, peptide modifications: H4K5ac H4K12ac, binder concentration: 1:10,000 dilution
# [19] = peptide region: H4 1-13, peptide modifications: H4S1ph H4K5ac, binder concentration: 1:2,000 dilution
# [20] = peptide region: H4 1-13, peptide modifications: H4S1ph H4K5ac, binder concentration: 1:10,000 dilution
# [21] = peptide region: H4 1-13, peptide modifications: H4K12ac, binder concentration: 1:2,000 dilution
# [22] = peptide region: H4 1-13, peptide modifications: H4K12ac, binder concentration: 1:10,000 dilution
# [23] = peptide region: H4 1-13, peptide modifications: H4K5ac, binder concentration: 1:2,000 dilution
# [24] = peptide region: H4 1-13, peptide modifications: H4K5ac, binder concentration: 1:10,000 dilution
binder,measurement,setting,value
KGLGKGGAKRHRK [H4 8-19 K G L G K G G A K R H R K],peptide microarray binding signal,"[1]; peptide region: H4 8-19, binder concentration: 50 nM",0.00495 ± 5.5e-05
same,peptide microarray binding signal,"[1]; peptide region: H4 8-19, binder concentration: 500 nM",0.0131 ± 0.0015
same,peptide microarray binding signal,"[2]; peptide region: H4 8-19, binder concentration: 10 nM",0.00466 ± 0.00021
same,peptide microarray binding signal,"[2]; peptide region: H4 8-19, binder concentration: 100 nM",0.0136 ± 0.0014
same,peptide microarray binding signal,[3]; [5],0.000793 ± 4.3e-05
same,peptide microarray binding signal,[3]; [6],0.00154 ± 3e-05
same,peptide microarray binding signal,[4]; [5],0.000529 ± 1.3e-05
same,peptide microarray binding signal,[4]; [6],0.0011 ± 1.1e-05
SGRGKGGKGLGKG [H4 1-13 S G R G K G G Kac G L G K G],peptide microarray binding signal,"[1]; peptide region: H4 1-13, peptide modifications: H4K8ac, binder concentration: 50 nM",0.00248 ± 2.9e-05
same,peptide microarray binding signal,"[1]; peptide region: H4 1-13, peptide modifications: H4K8ac, binder concentration: 500 nM",0.00481 ± 8.5e-05
same,peptide microarray binding signal,"[2]; peptide region: H4 1-13, peptide modifications: H4K8ac, binder concentration: 10 nM",0.002626 ± 1.5e-05
same,peptide microarray binding signal,"[2]; peptide region: H4 1-13, peptide modifications: H4K8ac, binder concentration: 100 nM",0.00546 ± 0.00011
same,peptide microarray binding signal,[3]; [7],0.000434 ± 1.2e-05
same,peptide microarray binding signal,[3]; [8],0.000628 ± 6.7e-06
same,peptide microarray binding signal,[4]; [7],9.06e-05 ± 3.5e-06
same,peptide microarray binding signal,[4]; [8],0.000346 ± 3.8e-06
SGRGKGGKGLGKG [H4 1-13 S G R G K G G Kac G L G Kac G],peptide microarray binding signal,"[1]; peptide region: H4 1-13, peptide modifications: H4K8ac H4K12ac, binder concentration: 50 nM",0.00188 ± 7.5e-05
same,peptide microarray binding signal,"[1]; peptide region: H4 1-13, peptide modifications: H4K8ac H4K12ac, binder concentration: 500 nM",0.00533 ± 0.00034
same,peptide microarray binding signal,"[2]; peptide region: H4 1-13, peptide modifications: H4K8ac H4K12ac, binder concentration: 10 nM",0.00179 ± 0.0001
same,peptide microarray binding signal,"[2]; peptide region: H4 1-13, peptide modifications: H4K8ac H4K12ac, binder concentration: 100 nM",0.00255 ± 6.4e-05
same,peptide microarray binding signal,[3]; [9],0.00017 ± 6.4e-06
same,peptide microarray binding signal,[3]; [10],0.000799 ± 1.7e-05
same,peptide microarray binding signal,[4]; [9],0.000438 ± 8.5e-06
same,peptide microarray binding signal,[4]; [10],0.000577 ± 1.2e-05
SGRGKGGKGLGKG [H4 1-13 S G Rme2s G K G G K G L G K G],peptide microarray binding signal,"[1]; peptide region: H4 1-13, peptide modifications: H4R3me2s, binder concentration: 50 nM",0.00304 ± 5.1e-05
same,peptide microarray binding signal,"[1]; peptide region: H4 1-13, peptide modifications: H4R3me2s, binder concentration: 500 nM",0.0107 ± 0.0019
same,peptide microarray binding signal,"[2]; peptide region: H4 1-13, peptide modifications: H4R3me2s, binder concentration: 10 nM",0.00161 ± 0.00016
same,peptide microarray binding signal,"[2]; peptide region: H4 1-13, peptide modifications: H4R3me2s, binder concentration: 100 nM",0.00468 ± 0.0011
same,peptide microarray binding signal,[3]; [11],0.000227 ± 2.2e-05
same,peptide microarray binding signal,[3]; [12],0.00097 ± 4.3e-05
same,peptide microarray binding signal,[4]; [11],0.000317 ± 3.5e-05
same,peptide microarray binding signal,[4]; [12],0.000461
SGRGKGGKGLGKG [H4 1-13 Sph G R G K G G Kac G L G K G],peptide microarray binding signal,"[1]; peptide region: H4 1-13, peptide modifications: H4S1ph H4K8ac, binder concentration: 50 nM",0.00445 ± 0.00043
same,peptide microarray binding signal,"[1]; peptide region: H4 1-13, peptide modifications: H4S1ph H4K8ac, binder concentration: 500 nM",0.0149 ± 0.0018
same,peptide microarray binding signal,"[2]; peptide region: H4 1-13, peptide modifications: H4S1ph H4K8ac, binder concentration: 10 nM",0.00251 ± 3.8e-05
same,peptide microarray binding signal,"[2]; peptide region: H4 1-13, peptide modifications: H4S1ph H4K8ac, binder concentration: 100 nM",0.00503 ± 0.00084
same,peptide microarray binding signal,[3]; [13],0.000359 ± 1.8e-05
same,peptide microarray binding signal,[3]; [14],0.000742 ± 1.3e-05
same,peptide microarray binding signal,[4]; [13],0.000332 ± 6.7e-06
same,peptide microarray binding signal,[4]; [14],0.000577 ± 6.2e-06
SGRGKGGKGLGKG [H4 1-13 S G Rme2a G K G G K G L G K G],peptide microarray binding signal,"[1]; peptide region: H4 1-13, peptide modifications: H4R3me2a, binder concentration: 50 nM",0.0021 ± 9.6e-06
same,peptide microarray binding signal,"[1]; peptide region: H4 1-13, peptide modifications: H4R3me2a, binder concentration: 500 nM",0.00305 ± 6.3e-05
same,peptide microarray binding signal,"[2]; peptide region: H4 1-13, peptide modifications: H4R3me2a, binder concentration: 10 nM",0.00269 ± 4e-05
same,peptide microarray binding signal,"[2]; peptide region: H4 1-13, peptide modifications: H4R3me2a, binder concentration: 100 nM",0.00404 ± 9.1e-05
same,peptide microarray binding signal,[3]; [15],0.000227 ± 4.2e-06
same,peptide microarray binding signal,[3]; [16],0.000856 ± 2.3e-05
same,peptide microarray binding signal,[4]; [15],1.51e-05 ± 1.7e-07
same,peptide microarray binding signal,[4]; [16],0.000577 ± 1.2e-05
SGRGKGGKGLGKG [H4 1-13 S G R G Kac G G K G L G Kac G],peptide microarray binding signal,"[1]; peptide region: H4 1-13, peptide modifications: H4K5ac H4K12ac, binder concentration: 50 nM",0.00552 ± 0.00053
same,peptide microarray binding signal,"[1]; peptide region: H4 1-13, peptide modifications: H4K5ac H4K12ac, binder concentration: 500 nM",0.0164 ± 0.0029
same,peptide microarray binding signal,"[2]; peptide region: H4 1-13, peptide modifications: H4K5ac H4K12ac, binder concentration: 10 nM",0.00352 ± 0.00063
same,peptide microarray binding signal,"[2]; peptide region: H4 1-13, peptide modifications: H4K5ac H4K12ac, binder concentration: 100 nM",0.00822 ± 0.0021
same,peptide microarray binding signal,[3]; [17],0.000547 ± 0.00012
same,peptide microarray binding signal,[3]; [18],0.00217 ± 0.00014
same,peptide microarray binding signal,[4]; [17],0.00131 ± 0.00038
same,peptide microarray binding signal,[4]; [18],0.00196 ± 8e-05
SGRGKGGKGLGKG [H4 1-13 Sph G R G Kac G G K G L G K G],peptide microarray binding signal,"[1]; peptide region: H4 1-13, peptide modifications: H4S1ph H4K5ac, binder concentration: 50 nM",0.00348 ± 3.8e-05
same,peptide microarray binding signal,"[1]; peptide region: H4 1-13, peptide modifications: H4S1ph H4K5ac, binder concentration: 500 nM",0.0117 ± 0.00091
same,peptide microarray binding signal,"[2]; peptide region: H4 1-13, peptide modifications: H4S1ph H4K5ac, binder concentration: 10 nM",0.001373 ± 8.3e-06
same,peptide microarray binding signal,"[2]; peptide region: H4 1-13, peptide modifications: H4S1ph H4K5ac, binder concentration: 100 nM",0.00269 ± 6.7e-05
same,peptide microarray binding signal,[3]; [19],0.000208 ± 2.2e-06
same,peptide microarray binding signal,[3]; [20],0.000856 ± 8.9e-06
same,peptide microarray binding signal,[4]; [19],0.000362 ± 6.3e-06
same,peptide microarray binding signal,[4]; [20],0.000692 ± 7.3e-06
SGRGKGGKGLGKG [H4 1-13 S G R G K G G K G L G Kac G],peptide microarray binding signal,"[1]; peptide region: H4 1-13, peptide modifications: H4K12ac, binder concentration: 50 nM",0.00238 ± 2.8e-05
same,peptide microarray binding signal,"[1]; peptide region: H4 1-13, peptide modifications: H4K12ac, binder concentration: 500 nM",0.00652 ± 0.001
same,peptide microarray binding signal,"[2]; peptide region: H4 1-13, peptide modifications: H4K12ac, binder concentration: 10 nM",0.00251 ± 0.00023
same,peptide microarray binding signal,"[2]; peptide region: H4 1-13, peptide modifications: H4K12ac, binder concentration: 100 nM",0.0056 ± 0.00073
same,peptide microarray binding signal,[3]; [21],0.000302 ± 1.7e-05
same,peptide microarray binding signal,[3]; [22],0.000799 ± 3.3e-05
same,peptide microarray binding signal,[4]; [21],0.000121 ± 8.7e-06
same,peptide microarray binding signal,[4]; [22],0.000577 ± 6.2e-06
SGRGKGGKGLGKG [H4 1-13 S G R G Kac G G K G L G K G],peptide microarray binding signal,"[1]; peptide region: H4 1-13, peptide modifications: H4K5ac, binder concentration: 50 nM",0.00201 ± 2.4e-05
same,peptide microarray binding signal,"[1]; peptide region: H4 1-13, peptide modifications: H4K5ac, binder concentration: 500 nM",0.00524 ± 0.00032
same,peptide microarray binding signal,"[2]; peptide region: H4 1-13, peptide modifications: H4K5ac, binder concentration: 10 nM",0.00197 ± 5.8e-05
same,peptide microarray binding signal,"[2]; peptide region: H4 1-13, peptide modifications: H4K5ac, binder concentration: 100 nM",0.00659 ± 0.00054
same,peptide microarray binding signal,[3]; [23],0.000585 ± 1.1e-05
same,peptide microarray binding signal,[3]; [24],0.000571 ± 1.1e-05
same,peptide microarray binding signal,[4]; [23],0.000302 ± 1.2e-05
same,peptide microarray binding signal,[4]; [24],0.000404 ± 4.4e-06
